Assay [1] relates to PRMT1 (protein arginine N-methyltransferase 1). The experiment in a line: small molecules binding arginine methyltransferase PRMT1 – biochemical, small-molecule microarray, 635 nm fluorescence, primary screen (AID 1088).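 Note: binding of Prmt1 protein to compounds spotted on small-molecule microarray slides.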 The settings on record: higher = more signal.
A short description of assay [2]: growth effects on S. cerevisiae YJM789 – YJM789 clinical isolate, OD600, 24 h, basal, primary screen (AID 1089).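 Note: growth of clinical yeast isolate S. cerevisiae YJM 789 seeded 1000 cells per well; test concentration not given here.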 The settings on record: higher = more signal, called active from +8 up or from −8 down.
A short description of assay [3]: S. pombe growth modifiers, basal conditions – strain 972, OD600, 24 h, no modulator, primary screen (AID 1090).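 Note: basal condition with compound alone and no growth modifier present; test concentration not given here.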 The settings on record: S. pombe 972 growth, higher = more signal, called active from +8 up or from −8 down.
Assay [4] in a line: budding yeast growth modifiers under rapamycin – strain BY4716, OD600, 96 h, primary screen (AID 1091). Note: test concentration not given here. The settings on record: S. cerevisiae BY4716 + rapamycin, higher = more signal, called active from +8 up or from −8 down.
The target of assay [5] is Torsin-1A-interacting protein 2 (Homo sapiens) (UniProt Q8NFQ8). The experiment in a line: small molecules binding lysate-expressed LULL1 – cell lysate, human LULL1 lysate, 635/667 nm fluorescence, primary screen (AID 1092).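 Note: probe is lysate of COS7 cells overexpressing human LULL1; score merges per-feature 667 nm fluorescence with signal-to-noise.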 The settings on record: small-molecule microarray, hLULL1 lysate binding, 635 nm fluorescence; higher = more signal.
Chain of Torsin-1A-interacting protein 2 (Homo sapiens) (Q8NFQ8 whole entry, looked up): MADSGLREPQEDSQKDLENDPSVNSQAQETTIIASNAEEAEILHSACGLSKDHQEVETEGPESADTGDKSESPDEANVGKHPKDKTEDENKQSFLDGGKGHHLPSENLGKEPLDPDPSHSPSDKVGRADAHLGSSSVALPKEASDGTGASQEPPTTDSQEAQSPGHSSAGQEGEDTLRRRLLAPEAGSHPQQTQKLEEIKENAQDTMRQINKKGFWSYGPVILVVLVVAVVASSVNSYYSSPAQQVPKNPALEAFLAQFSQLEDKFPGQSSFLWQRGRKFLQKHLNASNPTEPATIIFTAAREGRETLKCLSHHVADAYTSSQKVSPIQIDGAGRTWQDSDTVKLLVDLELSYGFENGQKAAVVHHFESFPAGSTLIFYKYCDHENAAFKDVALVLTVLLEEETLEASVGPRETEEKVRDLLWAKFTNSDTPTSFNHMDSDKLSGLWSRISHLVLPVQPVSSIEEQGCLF
Assay [6] in a line: optical density change of DRC41 E. coli – strain DRC41, OD650, 24 h, E. coli filamentation project, primary screen (AID 1093).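 Note: MC1000 strain lacking acrAB efflux and sulA so SOS filamentation is blocked; test concentration not given here.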 The settings on record: E. coli DRC41 growth, higher = more signal, called active from +8 up or from −8 down.
Assay [7] is described as follows: probe aLefty2 binding to arrayed compounds – biochemical, biotinylated probe, 635/667 nm fluorescence, primary screen (AID 1094).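 Note: score merges spot fluorescence near 667 nm with spot signal-to-noise ratio.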 The settings on record: small-molecule microarray, higher = more signal.
The test system of assay [8] is Noggin (protein binding on small-molecule microarray). Briefly: small molecules binding Noggin protein – biochemical, 635/667 nm fluorescence, primary screen (AID 1095).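 Note: score merges 667 nm feature fluorescence with signal to noise over triplicate slides.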 The settings on record: 635 nm fluorescence, higher = more signal.
Assay [9] deals with Neurogenic locus notch homolog protein 3 (Homo sapiens) (UniProt Q9UM47). The experiment in a line: small molecules binding NOTCH3 protein – biochemical, 635/667 nm fluorescence, primary screen (AID 1096). The settings on record: small-molecule microarray, 635 nm fluorescence, higher = more signal.
Chain of Neurogenic locus notch homolog protein 3 (Homo sapiens) (Q9UM47 whole entry, looked up): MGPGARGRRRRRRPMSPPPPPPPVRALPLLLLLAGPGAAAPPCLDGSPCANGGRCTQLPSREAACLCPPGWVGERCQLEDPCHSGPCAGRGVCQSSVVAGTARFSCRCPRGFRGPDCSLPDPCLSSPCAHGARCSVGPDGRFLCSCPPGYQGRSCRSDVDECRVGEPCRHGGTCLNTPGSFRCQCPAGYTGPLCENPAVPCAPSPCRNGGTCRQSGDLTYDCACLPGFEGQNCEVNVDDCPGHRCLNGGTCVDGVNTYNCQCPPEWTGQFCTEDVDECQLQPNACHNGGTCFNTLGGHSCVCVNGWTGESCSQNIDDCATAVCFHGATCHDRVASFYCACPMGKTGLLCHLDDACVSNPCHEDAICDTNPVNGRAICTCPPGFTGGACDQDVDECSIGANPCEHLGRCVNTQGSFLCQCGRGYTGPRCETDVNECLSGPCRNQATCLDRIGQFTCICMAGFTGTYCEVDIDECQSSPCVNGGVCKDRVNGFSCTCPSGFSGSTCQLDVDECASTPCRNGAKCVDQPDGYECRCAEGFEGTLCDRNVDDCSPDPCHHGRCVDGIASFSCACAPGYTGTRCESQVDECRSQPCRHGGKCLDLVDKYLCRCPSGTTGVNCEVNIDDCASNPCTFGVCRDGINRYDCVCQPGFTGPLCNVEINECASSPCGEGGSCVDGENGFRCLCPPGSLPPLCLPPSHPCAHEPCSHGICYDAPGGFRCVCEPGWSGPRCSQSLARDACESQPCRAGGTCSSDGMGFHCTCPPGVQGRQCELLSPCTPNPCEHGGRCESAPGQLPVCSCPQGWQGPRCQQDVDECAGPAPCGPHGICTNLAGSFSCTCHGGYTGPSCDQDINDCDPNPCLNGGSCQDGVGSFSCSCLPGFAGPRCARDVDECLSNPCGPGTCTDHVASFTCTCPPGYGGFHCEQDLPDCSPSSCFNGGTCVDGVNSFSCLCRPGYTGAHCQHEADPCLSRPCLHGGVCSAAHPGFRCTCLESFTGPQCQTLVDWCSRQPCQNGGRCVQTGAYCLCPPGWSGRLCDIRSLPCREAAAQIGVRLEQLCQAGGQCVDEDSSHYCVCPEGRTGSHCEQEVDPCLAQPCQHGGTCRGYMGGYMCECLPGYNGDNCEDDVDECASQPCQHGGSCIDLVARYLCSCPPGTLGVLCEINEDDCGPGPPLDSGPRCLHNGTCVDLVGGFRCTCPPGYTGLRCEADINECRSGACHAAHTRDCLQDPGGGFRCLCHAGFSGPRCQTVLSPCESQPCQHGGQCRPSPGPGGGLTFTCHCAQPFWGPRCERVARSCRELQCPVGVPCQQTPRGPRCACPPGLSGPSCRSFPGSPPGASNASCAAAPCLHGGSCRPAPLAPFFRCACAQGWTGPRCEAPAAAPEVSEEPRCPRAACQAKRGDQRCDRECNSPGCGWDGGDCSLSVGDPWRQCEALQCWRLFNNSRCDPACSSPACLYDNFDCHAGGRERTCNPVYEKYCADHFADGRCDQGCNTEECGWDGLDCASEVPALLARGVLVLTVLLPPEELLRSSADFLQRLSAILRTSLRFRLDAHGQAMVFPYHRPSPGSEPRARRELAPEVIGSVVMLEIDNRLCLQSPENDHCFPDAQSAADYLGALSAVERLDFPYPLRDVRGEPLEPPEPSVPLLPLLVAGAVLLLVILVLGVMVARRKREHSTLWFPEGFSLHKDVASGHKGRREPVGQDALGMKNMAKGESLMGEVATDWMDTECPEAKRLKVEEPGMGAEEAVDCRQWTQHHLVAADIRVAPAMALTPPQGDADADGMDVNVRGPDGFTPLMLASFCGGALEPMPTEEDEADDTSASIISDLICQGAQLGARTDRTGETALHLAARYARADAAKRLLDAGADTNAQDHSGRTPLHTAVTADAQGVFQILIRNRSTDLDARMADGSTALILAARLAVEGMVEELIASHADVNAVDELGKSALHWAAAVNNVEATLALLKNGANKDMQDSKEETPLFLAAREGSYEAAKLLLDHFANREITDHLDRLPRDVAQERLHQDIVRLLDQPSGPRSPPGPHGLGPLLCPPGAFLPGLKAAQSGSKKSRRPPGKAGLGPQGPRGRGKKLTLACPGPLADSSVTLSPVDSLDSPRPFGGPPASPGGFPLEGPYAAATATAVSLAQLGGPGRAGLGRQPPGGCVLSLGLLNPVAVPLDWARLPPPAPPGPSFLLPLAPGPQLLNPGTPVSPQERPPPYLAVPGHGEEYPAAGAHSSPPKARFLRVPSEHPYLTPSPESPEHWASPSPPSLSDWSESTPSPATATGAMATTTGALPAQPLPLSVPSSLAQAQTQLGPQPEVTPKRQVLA
Assay [10] can be described thus: probe aEGFR binding to arrayed compounds – biochemical, biotinylated probe, 635/667 nm fluorescence, primary screen (AID 1097).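 Note: probe is a biotinylated anti-EGFR antibody binding compounds printed on slides; score combines fluorescence near 667 nm and signal to noise of each spot.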 The settings on record: small-molecule microarray, higher = more signal.
The test system of assay [11] is Plasmodium falciparum Sir2 (PF13_0152, Sir2A). Briefly: Plasmodium falciparum Sir2A binding compounds – biochemical, small-molecule microarray, 635 nm fluorescence, primary screen (AID 1098).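 Note: score merges spot fluorescence intensity with its signal-to-noise ratio.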 The settings on record: fluorescence 635 nm, higher = more signal.
Assay [12] is described as follows: probe aDKK1 binding to arrayed compounds – biochemical, biotinylated probe, 635/667 nm fluorescence, primary screen (AID 1099).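 Note: score merges 667nm spot fluorescence with signal to noise across triplicate slides; reference of the scale not given here.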 The settings on record: small-molecule microarray, higher = more signal.
A short description of assay [13]: probe aCHRDL2 binding to arrayed compounds – biochemical, biotinylated probe, 635/667 nm fluorescence, primary screen (AID 1100). The settings on record: small-molecule microarray, higher = more signal.
A short description of assay [14]: change in splice reporter luminescence, either direction, cell-based, HEK293, spliceosome inhibition project, primary screen (AID 1101).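 Note: HEK293 cells carrying a splicing-competent luciferase reporter gene; test concentration not given here.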 The settings on record: HEK293 splicing luciferase reporter, 24 h, higher = more signal, called active from +8 up or from −8 down. A general note: Reporter assays use an easily measured gene product as a stand-in for the process of interest.

In assay [15] the target is Fibroblast growth factor 10 (Homo sapiens) (UniProt O15520). The experiment in a line: compounds binding fibroblast growth factor 10 – biochemical, small-molecule microarray, 635 nm fluorescence, primary screen (AID 1102). The settings on record: FGF10 binding, fluorescence 635 nm, higher = more signal.
Chain of Fibroblast growth factor 10 (Homo sapiens) (O15520 whole entry, looked up): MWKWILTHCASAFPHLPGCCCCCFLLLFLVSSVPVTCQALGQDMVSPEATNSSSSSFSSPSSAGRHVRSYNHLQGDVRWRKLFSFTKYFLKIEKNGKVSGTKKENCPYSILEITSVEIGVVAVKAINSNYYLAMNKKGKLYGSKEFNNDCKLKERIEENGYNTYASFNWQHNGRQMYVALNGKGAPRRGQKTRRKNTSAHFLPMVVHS
For assay [16], the system named is glycogen synthase kinase-3 (GSK3A per assay name; protocol says GSK3B). Briefly: compounds binding glycogen synthase kinase-3 – biochemical, small-molecule microarray, 635 nm fluorescence, GSK3A, primary screen (AID 1103). Note: the record names both GSK3A and GSK3B. The settings on record: fluorescence 635 nm, higher = more signal.
Assay [17] concerns the target Epidermal growth factor receptor (Homo sapiens) (UniProt P00533). The experiment in a line: compounds binding epidermal growth factor receptor – biochemical, small-molecule microarray, 635 nm fluorescence, primary screen (AID 1104).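 Note: score merges 667 nm emission intensity with spot signal to noise over triplicate slides.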 The settings on record: EGFR binding, higher = more signal.
Assay [18] addresses Follistatin-related protein 3 (Homo sapiens) (UniProt O95633). Briefly: compounds binding follistatin-related protein 3 – biochemical, small-molecule microarray, 635 nm fluorescence, primary screen (AID 1105).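 Note: score merges emission near 667 nm and signal to noise per printed spot across three slides.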 The settings on record: FSTL3 binding, higher = more signal.
Assay [19] deals with Dickkopf-related protein 1 (Homo sapiens) (UniProt O94907). The experiment in a line: small molecules binding DKK1 protein – biochemical, small-molecule microarray, 635 nm fluorescence scan, primary screen (AID 1106).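 Note: score merges emission near 667 nm with signal to noise over three replicate slides.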 The settings on record: higher = more signal.
Chain of Dickkopf-related protein 1 (Homo sapiens) (O94907 whole entry, looked up): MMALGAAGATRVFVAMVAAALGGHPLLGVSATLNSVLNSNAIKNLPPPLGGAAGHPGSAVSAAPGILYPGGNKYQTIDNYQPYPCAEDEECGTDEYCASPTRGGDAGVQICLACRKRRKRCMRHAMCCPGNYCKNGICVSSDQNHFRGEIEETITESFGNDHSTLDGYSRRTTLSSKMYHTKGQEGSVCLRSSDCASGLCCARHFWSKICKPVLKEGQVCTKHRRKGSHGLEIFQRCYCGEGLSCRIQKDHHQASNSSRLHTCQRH
For assay [20], the system named is Inhibin beta A chain (activin A). The experiment in a line: small molecules binding activin A – biochemical, small-molecule microarray, 635 nm fluorescence scan, primary screen (AID 1107).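 Note: mouse activin A protein probed at 4.33 µg/mL on printed slides; score merges bound-protein fluorescence near 667 nm with spot signal-to-noise.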 The settings on record: INHBA, higher = more signal.

Structures are written as SMILES. Activity calls are given as the source filed them.

Chain of Follistatin-related protein 3 (Homo sapiens) (O95633 whole entry, looked up): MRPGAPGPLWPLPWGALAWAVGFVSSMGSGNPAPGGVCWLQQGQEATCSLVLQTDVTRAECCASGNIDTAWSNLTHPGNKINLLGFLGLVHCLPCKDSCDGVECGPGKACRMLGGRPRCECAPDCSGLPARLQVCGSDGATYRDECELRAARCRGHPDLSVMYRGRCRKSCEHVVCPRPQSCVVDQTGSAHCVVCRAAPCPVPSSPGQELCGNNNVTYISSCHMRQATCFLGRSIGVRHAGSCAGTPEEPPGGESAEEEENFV
Chain of Epidermal growth factor receptor (Homo sapiens) (P00533 whole entry, looked up): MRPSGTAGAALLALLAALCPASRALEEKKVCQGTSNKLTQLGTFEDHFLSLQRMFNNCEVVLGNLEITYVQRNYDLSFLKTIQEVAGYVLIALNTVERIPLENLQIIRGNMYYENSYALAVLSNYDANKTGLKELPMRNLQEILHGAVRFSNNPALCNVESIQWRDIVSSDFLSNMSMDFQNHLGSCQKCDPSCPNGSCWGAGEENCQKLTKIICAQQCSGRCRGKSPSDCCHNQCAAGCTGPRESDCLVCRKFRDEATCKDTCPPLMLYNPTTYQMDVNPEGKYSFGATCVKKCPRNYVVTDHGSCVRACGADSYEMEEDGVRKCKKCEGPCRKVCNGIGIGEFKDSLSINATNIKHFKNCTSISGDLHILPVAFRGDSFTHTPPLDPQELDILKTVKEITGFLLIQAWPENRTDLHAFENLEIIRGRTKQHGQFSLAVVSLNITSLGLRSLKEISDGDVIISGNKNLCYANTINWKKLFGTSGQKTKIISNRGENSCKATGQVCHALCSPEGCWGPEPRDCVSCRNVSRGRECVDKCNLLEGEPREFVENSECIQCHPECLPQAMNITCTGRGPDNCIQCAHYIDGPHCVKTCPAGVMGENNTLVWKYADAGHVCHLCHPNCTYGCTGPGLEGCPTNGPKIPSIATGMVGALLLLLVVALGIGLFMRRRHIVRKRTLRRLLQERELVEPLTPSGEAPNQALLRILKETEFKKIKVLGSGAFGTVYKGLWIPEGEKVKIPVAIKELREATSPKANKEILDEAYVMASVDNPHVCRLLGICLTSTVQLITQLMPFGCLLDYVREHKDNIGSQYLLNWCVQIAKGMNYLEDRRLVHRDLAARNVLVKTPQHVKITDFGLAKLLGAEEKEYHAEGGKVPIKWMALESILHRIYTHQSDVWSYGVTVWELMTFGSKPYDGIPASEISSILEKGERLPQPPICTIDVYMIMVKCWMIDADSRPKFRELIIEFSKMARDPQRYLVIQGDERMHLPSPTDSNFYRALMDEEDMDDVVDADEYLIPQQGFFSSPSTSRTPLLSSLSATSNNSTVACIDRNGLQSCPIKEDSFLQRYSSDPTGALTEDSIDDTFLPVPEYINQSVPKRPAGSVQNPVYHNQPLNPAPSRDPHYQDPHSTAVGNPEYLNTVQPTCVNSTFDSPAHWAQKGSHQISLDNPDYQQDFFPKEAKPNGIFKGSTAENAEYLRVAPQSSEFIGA

`CCOC(=O)[C@H](Cc1ccccc1)NC(=O)OC1CC(CCC2CC(CC)=NO2)OC2(CCCC(COC(=O)NCCC(C)C)O2)C1` (stereo not given in full): the composite z-score in assay [1] is 1.19; in [5] it was 1.44; in [7] it was -0.147; in assay [8] it was 0.322; in [9], -0.0258; in assay [10] it was -0.0721. Moreover, the composite z-score in assay [11] was 0.328; in assay [12], -0.246; in [13], -0.264; in assay [15] it was 0.848; in [16], 0.207; in [17], 0.0954. In addition, the composite z-score in assay [18] was -0.127; in assay [19], 0.0585; in [20], -0.415. Moreover, the z-score was -0.764 (inactive) in assay [2]; 0.595 (inactive) in assay [3]; 0.344 (inactive) in [4]; 1.11 (inactive) in assay [6]; 0.667 (inactive) in [14].
On to `COC(=O)[C@H](C)NC(=O)CCC1CC(OC(=O)NCCc2ccc(F)cc2)CC2(CCCC(COC(=O)NCCC(C)C)O2)O1` (stereo not given in full), for which the composite z-score was 0.173 in assay [1]; 2.22 in assay [5]; -0.209 in assay [7]; 1.06 in [8]; 0.49 in assay [9]; -0.111 in [10]. The composite z-score is 0.597 in assay [11]; -0.185 in assay [12]; -0.269 in [13]; 0.866 in assay [15]; -0.102 in [16]; 0.0797 in assay [17]. Further, the composite z-score in assay [18] was determined as 0.961; in assay [19] it was 0.0468; in [20], 0.299. The z-score in assay [2] was -1.79 (inactive); in assay [3] it was -0.148 (inactive); in [4], -0.104 (inactive); in [6], -0.641 (inactive); in assay [14], -1.56 (inactive).
For the molecule `O=C1C[C@@H](O)[C@@H](O)[C@@H]2[C@@H]3C(=O)N(C[C@@H]4CCCO4)C(=O)[C@@H]3CC[C@H]12`, the composite z-score in assay [1] was 0.578; in [5] it was 0.493; in assay [7] it was -0.108; in [8], 0.394; in assay [9] it was 0.652; in [10], -0.0118. The composite z-score in assay [11] is 0.379; in assay [12], -0.273; in assay [13] it was -0.577; in assay [15], 0.508; in assay [16], 0.671; in assay [17], 0.531. The composite z-score is 0.601 in assay [18], 0.542 in assay [19] and -0.161 in assay [20]. Moreover, the z-score in assay [2] is 0.788 (inactive); in assay [3], -0.563 (inactive); in assay [4], 0.672 (inactive); in assay [6], 0.701 (inactive); in assay [14], 0.32 (inactive).
Regarding `COC(=O)[C@H](C)NC(=O)CCC1CC(OC(=O)NCc2cccc3ccccc23)CC2(CCCC(COC(=O)NCC(c3ccccc3)c3ccccc3)O2)O1` (stereo not given in full), the composite z-score was 1.48 in assay [1]; 2.99 in [5]; -0.166 in assay [7]; 0.661 in assay [8]; 1.09 in [9]; -0.0509 in assay [10]. Also, the composite z-score in assay [11] was 0.208; in [12], -0.0014; in [13] it was -0.523; in assay [15] it was 0.715; in assay [16] it was 1.27; in assay [17], 0.702. Also, the composite z-score is 0.601 in assay [18], 0.386 in assay [19] and -0.396 in assay [20]. The z-score was -0.797 (inactive) in [2]; 0.104 (inactive) in assay [3]; -0.691 (inactive) in [4]; 0.0609 (inactive) in assay [6]; 0.026 (inactive) in [14].
On to `O=C(NN=C1C[C@@H](O)[C@@H](O)[C@@H]2[C@@H]3C(=O)N(C4CCCCC4)C(=O)[C@@H]3CC[C@@H]12)OCc1ccccc1`, for which the composite z-score in assay [1] was -0.492; in assay [5], -0.181; in assay [7] it was -0.372; in assay [8], -0.248; in assay [9], 0.256; in assay [10], -0.0262. Besides, the composite z-score in assay [11] was 0.174; in assay [12], 0.261; in [13], 0.515; in assay [15], 0.0342; in assay [16] it was 0.0686; in assay [17] it was -0.0311. Further, the figures for the composite z-score in [18], in assay [19] and in assay [20] were 0.524, -0.0447 and -0.347, respectively. Moreover, the z-score in assay [2] is 0.313 (inactive); in assay [3] it was -0.452 (inactive); in assay [4], -0.157 (inactive); in assay [6], 0.572 (inactive); in assay [14] it was 0.662 (inactive).
